# Experimental data reported in PubChem BioAssay.
# The source made the active and inactive calls. Unless noted, no rule for the calls is given here.
# Legend:
# [1] = HepG2 liver cancer cell viability effects, profiling panel, resazurin fluorescence, 24 h, PK04 Diversity Set (AID 1172); settings: higher = more signal
# [2] = basal S. cerevisiae growth modulation, no modifier, primary screen, OD600, strain BY4716, 24 h, basal condition (AID 1173); settings: OD600, 24 h, higher = more signal, called active from +8 up or from −8 down
# [3] = MM1S myeloma cell viability, profiling panel, resazurin fluorescence, basal, 24 h, PK04 Diversity Set (AID 1174); settings: higher = more signal, called active from +8 up or from −8 down;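 also: MM1S multiple myeloma cell line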
# [4] = biological target: Dihydroorotate dehydrogenase (quinone), mitochondrial (Plasmodium falciparum (isolate 3D7)) (UniProt Q08210); test: PfDHODH enzyme inhibitors, primary screen, biochemical, C-terminal His tag, absorbance 600 nm (AID 1175); settings: DCIP absorbance 600 nm, higher = more signal, called active from +8 up or from −8 down;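 also: recombinant parasite enzyme with a five histidine tag at its C terminus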
# [5] = P. aeruginosa biofilm formation inhibitors, primary screen, strain PAO1, LB-PBS medium, absorbance 600 nm (AID 1176); settings: P. aeruginosa PAO1 growth/biofilm, A600, 12 h; higher = more signal
# [6] = S. cerevisiae RM11-1a growth modifiers, primary screen, strain RM11-1a, OD600, basal, 24 h (AID 1177); settings: OD600, 24 h, higher = more signal, called active from +8 up or from −8 down;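 also: cultures grown under basal conditions with no added stressor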
# [7] = E. coli acrAB mutant growth effects, primary screen, E. coli filamentation inducers, strain DRC39, OD650, 24 h (AID 1178); settings: higher = more signal, called active from +8 up or from −8 down;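 also: growth measured as culture turbidity by optical density at 650 nm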
# [8] = E. coli acrAB mutant growth effects, primary screen, E. coli filamentation inducers, strain DRC39, OD650, 48 h (AID 1179);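 also: screen aims at cell division blockers that make cells filament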; settings: E. coli DRC39 delta-acrAB growth, higher = more signal, called active from +8 up or from −8 down
# [9] = RPMI8226 myeloma cell viability, profiling panel, resazurin fluorescence, basal, 24 h, PK04 Diversity Set (AID 1180); settings: higher = more signal;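 also: RPMI8826 multiple myeloma cell line at 5000 cells per well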
# [10] = biological target: E3 ubiquitin-protein ligase XIAP (Homo sapiens) (UniProt P98170); test: XIAP binders, primary screen, biophysical, small-molecule microarray, fluorescence 635 nm (AID 1181); settings: small-molecule microarray binding, higher = more signal;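 also: score merges 667 nm emission and signal to noise over triplicate slides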
# [11] = system: XIP peptide (Xip251-270) binding; test: small-molecule binders of XIP peptide, primary screen, biochemical, small-molecule microarray, fluorescence 635/667 nm, 0.1 µg/mL protein (AID 1182); settings: fluorescent protein binding, 635 nm, higher = more signal, called active from +8 up or from −8 down
# [12] = system: XIP peptide (Xip251-270); test: small-molecule binders of XIP peptide, primary screen, biochemical, small-molecule microarray, fluorescence 635/667 nm, 0.5 µg/mL protein (AID 1183); settings: small-molecule microarray binding, fluorescence 635 nm; higher = more signal
# [13] = Plasmodium falciparum growth inhibition, primary screen, strain 3D7, DAPI fluorescence, 100 nL (AID 1184);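 also: parasites grown inside human red blood cells in medium with human serum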; settings: P. falciparum 3D7 growth, 3 d, higher = more signal
# [14] = biological target: Homeobox protein Hox-A13 (Mus musculus) (UniProt Q62424); test: inhibitors of HoxA13-DNA binding, primary screen, biochemical, fluorescence polarization, labeled oligonucleotide (AID 1185); settings: 15 min, higher = more signal, called active from +8 up or from −8 down
# [15] = inhibitors of hydroxyurea-induced Chk1 phosphorylation, primary screen, imaging, HeLa, phospho-Chk1 antibody, percent positive cells (AID 1186); settings: hydroxyurea-induced phospho-Chk1 immunofluorescence imaging, higher = more signal
# [16] = inhibitors of hydroxyurea-induced Chk1 phosphorylation, primary screen, imaging, HeLa, phospho-Chk1 nuclear intensity (AID 1187); settings: hydroxyurea-induced phospho-Chk1 immunofluorescence imaging, higher = more signal
# Sequence of E3 ubiquitin-protein ligase XIAP (Homo sapiens) (P98170 whole entry, looked up): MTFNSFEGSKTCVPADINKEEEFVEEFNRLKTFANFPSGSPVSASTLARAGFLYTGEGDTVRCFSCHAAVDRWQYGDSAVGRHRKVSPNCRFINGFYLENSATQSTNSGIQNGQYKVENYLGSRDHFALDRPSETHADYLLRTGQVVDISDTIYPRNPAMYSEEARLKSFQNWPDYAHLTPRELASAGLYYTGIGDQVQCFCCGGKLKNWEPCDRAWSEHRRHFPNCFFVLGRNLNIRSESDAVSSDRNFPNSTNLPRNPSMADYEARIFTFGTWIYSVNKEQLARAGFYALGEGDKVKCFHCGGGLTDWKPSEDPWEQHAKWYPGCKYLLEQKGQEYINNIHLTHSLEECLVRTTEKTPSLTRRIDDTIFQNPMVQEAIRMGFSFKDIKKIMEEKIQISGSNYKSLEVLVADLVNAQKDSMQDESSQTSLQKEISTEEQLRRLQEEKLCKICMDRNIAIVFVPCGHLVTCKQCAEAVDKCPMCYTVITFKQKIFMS
# Sequence of Dihydroorotate dehydrogenase (quinone), mitochondrial (Plasmodium falciparum (isolate 3D7)) (Q08210 whole entry, looked up): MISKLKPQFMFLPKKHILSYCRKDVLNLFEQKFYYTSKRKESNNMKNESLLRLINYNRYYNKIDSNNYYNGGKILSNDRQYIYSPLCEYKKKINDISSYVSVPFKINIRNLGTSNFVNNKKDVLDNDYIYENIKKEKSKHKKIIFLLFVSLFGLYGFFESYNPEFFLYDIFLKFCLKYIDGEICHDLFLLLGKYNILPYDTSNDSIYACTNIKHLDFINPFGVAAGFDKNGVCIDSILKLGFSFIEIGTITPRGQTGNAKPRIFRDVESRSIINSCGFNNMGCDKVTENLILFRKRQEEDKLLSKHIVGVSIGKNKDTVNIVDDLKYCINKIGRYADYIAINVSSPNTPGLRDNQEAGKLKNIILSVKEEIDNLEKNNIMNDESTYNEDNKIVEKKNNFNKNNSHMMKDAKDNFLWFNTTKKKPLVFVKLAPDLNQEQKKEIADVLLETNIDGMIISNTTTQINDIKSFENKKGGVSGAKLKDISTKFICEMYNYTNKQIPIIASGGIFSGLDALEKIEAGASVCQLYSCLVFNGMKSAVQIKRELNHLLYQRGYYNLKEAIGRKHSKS
# Sequence of Homeobox protein Hox-A13 (Mus musculus) (Q62424 whole entry, looked up): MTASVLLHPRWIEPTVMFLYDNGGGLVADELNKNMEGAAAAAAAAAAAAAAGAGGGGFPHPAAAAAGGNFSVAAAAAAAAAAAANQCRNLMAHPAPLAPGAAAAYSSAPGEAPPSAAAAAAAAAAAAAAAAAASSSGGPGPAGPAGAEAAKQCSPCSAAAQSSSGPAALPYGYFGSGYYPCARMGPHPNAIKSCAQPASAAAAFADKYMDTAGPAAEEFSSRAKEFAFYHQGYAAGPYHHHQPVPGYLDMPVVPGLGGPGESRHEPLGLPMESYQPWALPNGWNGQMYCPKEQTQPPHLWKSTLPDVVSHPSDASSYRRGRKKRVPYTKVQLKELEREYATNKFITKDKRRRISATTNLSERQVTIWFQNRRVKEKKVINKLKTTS
Compound,z-score [1],z-score [2],z-score [3],composite z-score [4],z-score [5],z-score [6],z-score [7],z-score [8],z-score [9],composite z-score [10],composite z-score [11],composite z-score [12],z-score [13],z-score [14],z-score [15],z-score [16]
CO[C@H]1O[C@H](CO)[C@@H](OC(=O)Nc2ccccc2-c2ccccc2)[C@H](OC(=O)Nc2ccccc2-c2ccccc2)[C@@H]1OC(=O)Nc1ccccc1-c1ccccc1,-0.141,-0.652 (inactive),-0.146 (inactive),0.288 (inactive),1.31 (inactive),2.59 (inactive),0.454 (inactive),0.434 (inactive),0.203,-0.0233,0.979 (inactive),0.801,-2.51,-1.13 (inactive),-0.0022 (inactive),0.119 (inactive)
CC(=O)Nc1cc(Br)ccc1C(=O)NCc1ccccc1,0.184,-8.91 (active),-0.292 (inactive),0.663 (inactive),-0.131 (inactive),-0.294 (inactive),0.0344 (inactive),-0.785 (inactive),-0.108,-0.157,0.137 (inactive),0.201,1.3,-0.77 (inactive),0.0852 (inactive),0.516 (inactive)
COCC(=C=CC[C@H](O)c1cccc(OCCO)c1)CCO,0.72,0.161 (inactive),0.491 (inactive),-0.326 (inactive),0.154 (inactive),0.896 (inactive),0.128 (inactive),0.398 (inactive),0.557,0.0153,1.15 (inactive),0.433,0.547,-2.29 (inactive),-0.0132 (inactive),-0.479 (inactive)
CC(C)(C)OC(=O)CC[C@]1(C(N)=O)N=C(c2ccc(OCCCO)cc2)O[C@H]1c1ccccc1,-0.49,0.45 (inactive),-0.689 (inactive),-0.0959 (inactive),0.55 (inactive),0.663 (inactive),-0.218 (inactive),-0.585 (inactive),-0.676,0.12,1.25 (inactive),-0.612,0.404,-2.87 (inactive),0.444 (inactive),-0.0163 (inactive)
COC(=O)C(CC#Cc1ccc2c(c1)[C@]1(C(=O)N2)[C@H](c2ccccc2OCCO)N2[C@H](c3ccccc3)[C@H](c3ccccc3)OC(=O)[C@H]2[C@@H]1C(=O)O)C(=O)OC,0.622,-0.502 (inactive),1.39 (inactive),-5.13 (inactive),1.96 (inactive),2.98 (inactive),0.84 (inactive),0.905 (inactive),-0.259,0.0533,0.117 (inactive),0.791,0.386,-5.57 (inactive),0.0449 (inactive),0.426 (inactive)
CC(C)CN1C(=O)[C@@]2(c3ccc([N+](=O)[O-])cc3)CC(=O)N(C3CCCCC3)[C@@H]2c2ccc(CO)cc21,-0.321,0.669 (inactive),-0.248 (inactive),-13.6 (active),0.292 (inactive),0.488 (inactive),0.0743 (inactive),0.922 (inactive),-0.323,0.119,-0.0685 (inactive),-0.57,-0.643,-0.113 (inactive),0.0566 (inactive),0.558 (inactive)
O=C(O)[C@H]1C[C@H]2C(=O)N3CCC[C@H]3C(=O)N2[C@H]1c1ccc(O)cc1,0.684,-0.171 (inactive),1.1 (inactive),-0.453 (inactive),0.0778 (inactive),0.208 (inactive),0.408 (inactive),0.715 (inactive),1.07,0.125,-0.469 (inactive),-0.0016,0.351,-1.01 (inactive),0.272 (inactive),0.267 (inactive)
CN1CCC(CCCO)=CC1c1cccs1 (configuration not stated),-0.34,-0.158 (inactive),-0.838 (inactive),-0.404 (inactive),-0.377 (inactive),-0.842 (inactive),0.212 (inactive),0.0999 (inactive),-0.707,-0.319,0.912 (inactive),-1,0.896,-4.21 (inactive),1.02 (inactive),0.692 (inactive)
CN1C(=O)C2C=CC(C(O)c3ccccc3)N(N3CCCCC3)C2C1=O (configuration not stated),-0.894,0.429 (inactive),-0.983 (inactive),0.0669 (inactive),0.462 (inactive),-0.023 (inactive),-1.32 (inactive),-1.4 (inactive),-1.56,0.263,0.344 (inactive),0.797,-0.261,-5.01 (inactive),0.246 (inactive),-0.455 (inactive)
CCCCN1CC=CC23O[C@@H]4C=CCOC(=O)[C@@H]4[C@H]2C(=O)N(CCCCCCO)[C@@H]3C1=O (some centres not stated),-0.556,0.0518 (inactive),0.0626 (inactive),-0.838 (inactive),-0.112 (inactive),-0.55 (inactive),0.272 (inactive),0.25 (inactive),-0.386,0.245,1.31 (inactive),-1.46,-0.198,-4.53 (inactive),-0.0344 (inactive),-0.364 (inactive)
COC(=O)[C@@]1(Cc2ccccc2)[C@H]2c3cc(C(=O)N(C)C)n(CCc4c[nH]c5ccc(O)cc45)c3C[C@H]2CN1C(=O)c1ccccc1,0.236,0.412 (inactive),-1.18 (inactive),-0.568 (inactive),1.07 (inactive),-0.438 (inactive),0.117 (inactive),0.29 (inactive),-1.27,-0.0261,1.44 (inactive),0.818,-1.59,-5.16 (inactive),-0.996 (inactive),-0.844 (inactive)
O=C(CS)NCCCCCNC(=O)[C@H]1C[C@H]2C(=O)NCC(=O)N2[C@H]1c1cccc(OCCO)c1,0.942,-0.191 (inactive),1.49 (inactive),0.258 (inactive),-0.764 (inactive),-0.39 (inactive),0.325 (inactive),0.261 (inactive),1.28,0.0174,-0.109 (inactive),0.388,1.01,-1.67 (inactive),-0.56 (inactive),-0.321 (inactive)
